# Measurements as given in PubChem BioAssay (EPA / NIEHS).
# Values joined by “and” are separate entries in the source; they are usually repeats but may differ in a detail not shown here. Identical values can stand only once. Inconclusive results are not listed. Where a structure was tested more than once in an assay, its records may differ in their call. Active and inactive are the calls of the source. The calls were made as follows, unless noted: active = hit-call score of the fitted dose curve at least 0.9, where 1 is the maximum; inconclusive = response in the unintended direction; inactive = score below 0.9.
# Experiments:
# [1] = target: Androgen receptor (Homo sapiens) (UniProt P10275); assay: ATG_AR_TRANS: Attagene TRANS-FACTORIAL HepG2 Assay for human Androgen Receptor (AR) (AID 2282973); conditions: HepG2 Attagene TRANS-FACTORIAL AR reporter transcription
# Procedure, shortened: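 HepG2 cells transiently transfected with multiplexed GAL4-UAS reporter units and chimeric NR-Gal4 fusion; 24 h compound exposure. Reporter mRNA measured by RT-PCR, 6-FAM labelling, HpaI digestion and capillary electrophoresis; gain-of-signal fitted relative to DMSO baseline.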
# [2] = Tanguay_ZF_120hpf_MUSC: Oregon State University Tanguay Lab 120 Hour Post-fertilization zebrafish Assay for Muscle Malformation (AID 2284401; active = hit-call score of the fitted dose curve at least 0.9, where 1 is the maximum; inactive = score below 0.9)
# Procedure, shortened: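 Dechorionated Tropical 5D wild-type zebrafish embryos exposed statically from 6 to 120 hpf at 28C, one per well, in 0.64% DMSO. Muscle malformation scored present/absent by brightfield microscopy at 120 hpf, fitted against DMSO.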
# [3] = target: human CYP2C8, CYP2C8 (gene 1558) (UniProt P10632); assay: NVS_ADME_hCYP2C8: NovaScreen (NVS) CYP450-related Enzyme Activity (ADME) Assay for human CYP2C8 (AID 2283104; active = hit-call score of the fitted dose curve at least 0.9, where 1 is the maximum; inactive = score below 0.9)
# Procedure, shortened: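 Recombinant human CYP2C8 with fluorogenic substrate, 0.5 h, fluorescence intensity; signal loss fitted versus acetonitrile. Screened in duplicate at 10 uM, then actives run in concentration-response up to 20 uM.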
# [4] = target: human CYP2J2, CYP2J2 (gene 1573) (UniProt P51589); assay: NVS_ADME_hCYP2J2: NovaScreen (NVS) CYP450-related Enzyme Activity (ADME) Assay for human CYP2J2 (AID 2283106)
# Procedure, shortened: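 Cell-free assay of recombinant CYP2J2 with a fluorogenic substrate, read 1 h after dosing; loss of signal versus acetonitrile. Primary screen at 10 uM in duplicate, then concentration-response up to 20 uM for chemicals passing threshold (e.g., 30% inhibition).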
# [5] = target: rat CYP2C12, Cyp2c12 (gene 25011) (UniProt P11510); assay: NVS_ADME_rCYP2C12: NovaScreen (NVS) CYP450-related Enzyme Activity (ADME) Assay for rat CYP2C12 (AID 2283119)
# Procedure, shortened: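 Cell-free recombinant rat CYP2C12 activity read by fluorescence 0.5 h after dosing; loss of signal versus acetonitrile control. Primary screen in duplicate at 10 uM; actives then run in concentration-response format.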
# [6] = target: rat CYP2D1, Cyp2d1 (gene 266684) (UniProt P10633); assay: NVS_ADME_rCYP2D1: NovaScreen (NVS) CYP450-related Enzyme Activity (ADME) Assay for rat CYP2D1 (AID 2283122)
# Procedure, shortened: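 Cell-free fluorescence enzyme-activity assay on extracted rat CYP2D1 protein, read 0.75 h after dosing. Primary screen in duplicate at 10 uM; qualifying chemicals then run in concentration-response to 20 uM max, loss-of-signal versus acetonitrile baseline.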
# [7] = target: human Matrix Metalloproteinase-1 (MMP1), MMP1 (gene 4312) (UniProt P03956); assay: NVS_ENZ_hMMP1: NovaScreen (NVS) Enzymatic Assay for human Matrix Metalloproteinase-1 (MMP1) (AID 2283181)
# Procedure, shortened: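 Human MMP1 enzyme activity measured by fluorescence 1 h after dosing, cell-free, with a specific substrate. Screened in duplicate at 25 uM; hits (e.g. 30% inhibition) run in concentration-response up to 50 uM; loss of signal versus DMSO.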
# [8] = target: Norway rat Vesicular Monoamine Transporter (VMAT2), neurotransmitter transporter, Slc18a2 (gene 25549) (UniProt Q01827); assay: NVS_TR_rVMAT2: NovaScreen (NVS) Transporter Assay for Norway rat Vesicular Monoamine Transporter (VMAT2), neurotransmitter transporter (AID 2283376);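 also: actives lower the bound radioligand signal below the DMSO level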
# Procedure, shortened: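 Radioligand displacement binding on rat forebrain tissue preparation, filter-based scintillation read-out 1 hour after dosing. Primary screen in duplicate at 25 uM, then concentration series for actives; loss of signal versus DMSO.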
# [9] = target: Cellular tumor antigen p53 (Homo sapiens) (UniProt P04637); assay: TOX21_p53_BLA_p2_ratio: Tox21 HCT-116 p53 Agonism Beta-lactamase Assay, Ratio, Phase 2 (AID 2283592)
# Procedure, shortened: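 HCT116 cells carrying a p53-responsive beta-lactamase reporter were plated, incubated 5 h at 37C, then dosed with compounds in DMSO (217-fold dilution) for 16 h. CCF4-AM substrate was added for 2 h at room temperature; the 460/530 nm emission ratio gave gain-of-signal activity relative to DMSO.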
# [10] = target: Cellular tumor antigen p53 (Homo sapiens) (UniProt P04637); assay: TOX21_p53_BLA_p3_ratio: Tox21 HCT-116 p53 Agonism Beta-lactamase Assay, Ratio, Phase 3 (AID 2283596)
# Procedure, shortened: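 HCT116 p53-bla cells (4000/well) given compound in DMSO (217-fold dilution) after 5 h, incubated 16 h at 37C. CCF4-AM substrate 2 h at room temperature; 460/530 nm emission ratio, gain fitted against DMSO.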
# [11] = target: Cellular tumor antigen p53 (Homo sapiens) (UniProt P04637); assay: TOX21_p53_BLA_p5_ratio: Tox21 HCT-116 p53 Agonism Beta-lactamase Assay, Ratio, Phase 5 (AID 2283599)
# Procedure, shortened: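 HCT-116 p53-bla cells (4000/well) plated 5 h, dosed with compound (217-fold DMSO dilution) for 16 h at 37 C; CCF4-AM substrate 2 h at room temperature. Activity is the 460/530 nm emission ratio (405 nm excitation), fitted in gain-of-signal direction versus DMSO.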
# [12] = target: Cellular tumor antigen p53 (Homo sapiens) (UniProt P04637); assay: TOX21_p53_BLA_p4_ratio: Tox21 HCT-116 p53 Agonism Beta-lactamase Assay, Ratio, Phase 4 (AID 2283601)
# Procedure, shortened: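 HCT-116 p53 beta-lactamase reporter cells (4000/well) preincubated 5 h, then compound (217-fold dilution of DMSO stock) for 16 h at 37C. CCF4-AM substrate added 2 h at room temperature; 460/530 nm emission ratio fitted upward versus DMSO.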
# [13] = target: human CYP4F12, CYP4F12 (gene 66002) (UniProt Q9HCS2); assay: NVS_ADME_hCYP4F12: NovaScreen (NVS) CYP450-related Enzyme Activity (ADME) Assay for human CYP4F12 (AID 2283111)
# Procedure, shortened: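 Cell-free fluorescence assay of recombinant human CYP4F12 activity on a specific substrate, read 0.5 h after dosing. Primary screen in duplicate at 10 uM, then concentration series for actives; loss of signal fitted against acetonitrile negative control.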
# [14] = tested on: rat Monoamine Oxidase, MAO-A, Central (MAOAC), gene 29253; assay: NVS_ENZ_rMAOAC: NovaScreen (NVS) Enzymatic Assay for rat Monoamine Oxidase, MAO-A, Central (MAOAC) (AID 2283243);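 also: potency refers to inhibition seen as signal drop below DMSO baseline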
# Procedure, shortened: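 Steps: rat brain protein extract dosed with test chemical (25 uM, duplicate, primary); incubated 1.5 h; radiolabelled product separated from substrate and counted. Signal loss versus DMSO scored as inhibition.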
# [15] = target: human Peroxisome Proliferator-activated Receptor delta (PPARd), PPARD (gene 5467) (UniProt Q03181); assay: ATG_PPARd_TRANS: Attagene TRANS-FACTORIAL HepG2 Assay for human Peroxisome Proliferator-activated Receptor delta (PPARd) (AID 2283002)
# Procedure, shortened: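 Fluorescence from capillary electrophoresis of labelled RT-PCR reporter fragments gives the signal; DMSO sets baseline. Cells: HepG2 transiently carrying GAL4-UAS reporter units plus chimeric nuclear receptor-Gal4 proteins, exposed to chemicals for 24 h.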
# [16] = target: Peroxisome proliferator-activated receptor gamma (Homo sapiens) (UniProt P37231); assay: ATG_PPARg_TRANS: Attagene TRANS-FACTORIAL HepG2 Assay for human Peroxisome Proliferator-activated Receptor-gamma (PPARg) (AID 2283007)
# Procedure, shortened: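 A TRANS-format multiplexed reporter assay measures activity of an exogenous chimeric NR-Gal4 protein in HepG2 cells. After 24 h of chemical exposure, reporter transcripts are amplified, fluorescently labelled and sized by capillary electrophoresis, with gain of signal scored against DMSO.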
# [17] = target: Nuclear receptor subfamily 1 group I member 2 (Homo sapiens) (UniProt O75469); assay: ATG_PXR_TRANS: Attagene TRANS-FACTORIAL HepG2 Assay for human Pregnane X Receptor (PXR) (AID 2283008)
# Procedure, shortened: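 Read-out is fluorescence of labelled reporter cDNA fragments separated by capillary electrophoresis after RT-PCR and HpaI digestion. Source: HepG2 cells carrying PXR-GAL4/UAS reporter constructs, treated 24 h; activity fitted upward relative to DMSO.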
# [18] = target: sheep Cyclooxygenase-1 (Cox1), PTGS1 (gene 443551) (UniProt P05979); assay: NVS_ENZ_oCOX1: NovaScreen (NVS) Enzymatic Assay for sheep Cyclooxygenase-1 (Cox1) (AID 2283239);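 also: actives reduce cyclooxygenase activity so potencies are for inhibitors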
# Procedure, shortened: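 Cell-free colorimetric assay of enzyme activity in a native extract of ovine seminal vesicles. Absorbance was read 0.66 hour after compound addition. Loss of signal relative to the DMSO negative control was scored, with actives from the 25 uM duplicate primary screen retested in concentration series.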
# [19] = CCTE_Harrill_HTTr_Apoptosis_MCF7: CCTE's 6-hour Apoptosis Assessment for the High-Throughput Transcriptomics (HTTr) Platform, in MCF-7 cells cultured in DMEM + 10% fetal bovine serum, Harrill Lab (AID 2284011; active = hit-call score of the fitted dose curve at least 0.9, where 1 is the maximum; inactive = score below 0.9)
# Procedure, shortened: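 MCF-7 cells in DMEM + 10% fetal bovine serum were exposed to chemicals for 6 hours over an eight-point dilution series. Caspase-3/7 activation was imaged by high content imaging with CellEvent Caspase 3/7 Green; bidirectional fitting used DMSO as baseline.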
# [20] = target: human Ephrin type-A Receptor 2 (EphA2), EPHA2 (gene 1969) (UniProt P29317); assay: NVS_ENZ_hEphA2: NovaScreen (NVS) Enzymatic Assay for human Ephrin type-A Receptor 2 (EphA2) (AID 2283155)
# Procedure, shortened: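 Cell-free recombinant EphA2 kinase with specific substrate, 1 h, fluorescence with electrophoretic mobility-shift separation of substrate and product. Primary screen at 25 uM in duplicate; hits retested in singleton concentration-response up to 50 uM, referenced to DMSO.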
# [21] = target: human Protein Tyrosine Phosphatase Non-receptor Type 2 (PTPN2), PTPN2 (gene 5771) (UniProt P17706); assay: NVS_ENZ_hPTPN2: NovaScreen (NVS) Enzymatic Assay for human Protein Tyrosine Phosphatase Non-receptor Type 2 (PTPN2) (AID 2283207)
# Procedure, shortened: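 Cell-free recombinant enzyme with fluorescent substrate, product separated by electrophoretic mobility shift; read 1 h after dosing. Primary screen single concentration (25 uM) in duplicate; actives followed in concentration series; loss of signal versus DMSO.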
# Sequence of Cellular tumor antigen p53 (Homo sapiens) (P04637 whole entry, looked up): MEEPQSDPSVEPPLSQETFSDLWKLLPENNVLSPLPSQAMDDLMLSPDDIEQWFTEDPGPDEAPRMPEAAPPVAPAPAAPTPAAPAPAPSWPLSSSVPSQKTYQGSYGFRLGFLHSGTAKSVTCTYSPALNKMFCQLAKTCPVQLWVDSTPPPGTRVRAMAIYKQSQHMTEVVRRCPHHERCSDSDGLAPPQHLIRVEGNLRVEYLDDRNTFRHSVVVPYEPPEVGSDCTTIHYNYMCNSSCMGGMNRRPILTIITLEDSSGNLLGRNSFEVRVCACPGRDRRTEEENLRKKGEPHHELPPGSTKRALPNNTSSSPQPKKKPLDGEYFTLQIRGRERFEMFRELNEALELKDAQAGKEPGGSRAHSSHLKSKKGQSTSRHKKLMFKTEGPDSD
# Sequence of Androgen receptor (Homo sapiens) (P10275 whole entry, looked up, the tested form may be a part): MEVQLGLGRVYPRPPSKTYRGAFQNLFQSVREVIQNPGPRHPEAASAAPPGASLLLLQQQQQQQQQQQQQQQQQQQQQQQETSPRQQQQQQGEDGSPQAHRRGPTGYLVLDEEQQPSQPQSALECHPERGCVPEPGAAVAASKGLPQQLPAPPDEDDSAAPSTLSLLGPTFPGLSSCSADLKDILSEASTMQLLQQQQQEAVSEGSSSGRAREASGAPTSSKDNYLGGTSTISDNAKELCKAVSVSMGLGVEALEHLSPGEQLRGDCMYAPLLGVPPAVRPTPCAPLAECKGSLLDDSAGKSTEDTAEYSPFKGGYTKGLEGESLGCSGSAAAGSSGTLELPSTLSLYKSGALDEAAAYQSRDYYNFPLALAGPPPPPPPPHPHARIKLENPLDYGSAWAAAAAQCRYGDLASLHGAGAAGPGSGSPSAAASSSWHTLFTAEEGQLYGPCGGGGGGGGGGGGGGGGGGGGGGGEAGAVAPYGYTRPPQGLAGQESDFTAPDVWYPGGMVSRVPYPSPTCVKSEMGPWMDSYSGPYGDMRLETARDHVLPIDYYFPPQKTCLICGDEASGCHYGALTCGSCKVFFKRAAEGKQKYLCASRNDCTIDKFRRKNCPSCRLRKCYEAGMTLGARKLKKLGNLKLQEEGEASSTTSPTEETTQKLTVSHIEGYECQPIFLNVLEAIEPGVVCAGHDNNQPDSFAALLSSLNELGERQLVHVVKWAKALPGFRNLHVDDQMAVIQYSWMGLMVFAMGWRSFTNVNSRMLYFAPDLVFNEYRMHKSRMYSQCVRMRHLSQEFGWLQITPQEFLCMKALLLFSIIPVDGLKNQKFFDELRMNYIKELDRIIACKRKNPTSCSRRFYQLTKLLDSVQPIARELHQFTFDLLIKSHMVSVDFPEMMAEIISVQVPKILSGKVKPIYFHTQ
# Sequence of human CYP2J2, CYP2J2 (gene 1573) (P51589 whole entry, looked up): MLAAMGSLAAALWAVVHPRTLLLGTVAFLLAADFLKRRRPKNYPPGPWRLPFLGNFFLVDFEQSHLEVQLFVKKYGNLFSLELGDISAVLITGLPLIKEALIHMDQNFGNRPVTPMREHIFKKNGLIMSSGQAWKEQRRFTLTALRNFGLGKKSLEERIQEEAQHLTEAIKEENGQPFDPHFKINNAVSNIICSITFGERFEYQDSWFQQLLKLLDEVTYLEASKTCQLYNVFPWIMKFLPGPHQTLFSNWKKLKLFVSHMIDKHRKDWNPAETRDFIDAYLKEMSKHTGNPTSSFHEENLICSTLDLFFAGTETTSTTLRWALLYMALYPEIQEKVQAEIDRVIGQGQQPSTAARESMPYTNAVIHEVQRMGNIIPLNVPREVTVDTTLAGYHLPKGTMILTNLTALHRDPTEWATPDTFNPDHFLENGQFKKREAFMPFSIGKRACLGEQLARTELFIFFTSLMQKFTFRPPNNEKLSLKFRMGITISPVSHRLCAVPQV
# Sequence of human CYP4F12, CYP4F12 (gene 66002) (Q9HCS2 whole entry, looked up): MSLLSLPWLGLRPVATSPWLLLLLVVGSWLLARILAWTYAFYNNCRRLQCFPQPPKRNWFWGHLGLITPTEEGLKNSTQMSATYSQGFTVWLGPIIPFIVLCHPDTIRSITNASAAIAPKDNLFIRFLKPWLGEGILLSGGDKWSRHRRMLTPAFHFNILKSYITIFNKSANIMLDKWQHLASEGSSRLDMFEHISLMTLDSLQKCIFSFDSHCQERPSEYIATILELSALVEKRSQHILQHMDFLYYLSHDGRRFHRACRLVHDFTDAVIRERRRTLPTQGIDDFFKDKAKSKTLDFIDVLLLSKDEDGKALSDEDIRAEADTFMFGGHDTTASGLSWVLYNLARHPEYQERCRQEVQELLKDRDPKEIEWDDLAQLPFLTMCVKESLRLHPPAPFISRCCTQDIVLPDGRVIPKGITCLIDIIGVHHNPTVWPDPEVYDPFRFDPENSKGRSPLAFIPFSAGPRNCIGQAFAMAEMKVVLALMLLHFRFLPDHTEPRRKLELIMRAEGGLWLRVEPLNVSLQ
# Sequence of Norway rat Vesicular Monoamine Transporter (VMAT2), neurotransmitter transporter, Slc18a2 (gene 25549) (Q01827 whole entry, looked up): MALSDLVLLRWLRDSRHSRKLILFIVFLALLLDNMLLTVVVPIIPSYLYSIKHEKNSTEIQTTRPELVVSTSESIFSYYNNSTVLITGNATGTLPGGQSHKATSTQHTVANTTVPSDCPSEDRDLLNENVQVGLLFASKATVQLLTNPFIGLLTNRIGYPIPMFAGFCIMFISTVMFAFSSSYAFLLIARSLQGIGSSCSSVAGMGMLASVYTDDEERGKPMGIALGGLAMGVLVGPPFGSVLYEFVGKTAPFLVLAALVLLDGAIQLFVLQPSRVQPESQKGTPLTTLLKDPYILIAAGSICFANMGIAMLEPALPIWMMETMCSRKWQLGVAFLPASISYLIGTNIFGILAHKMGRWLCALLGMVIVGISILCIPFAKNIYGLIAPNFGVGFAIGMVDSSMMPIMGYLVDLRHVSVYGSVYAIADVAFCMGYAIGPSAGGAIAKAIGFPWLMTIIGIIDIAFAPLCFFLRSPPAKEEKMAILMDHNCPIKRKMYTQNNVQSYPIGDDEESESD
# Sequence of rat CYP2C12, Cyp2c12 (gene 25011) (P11510 whole entry, looked up): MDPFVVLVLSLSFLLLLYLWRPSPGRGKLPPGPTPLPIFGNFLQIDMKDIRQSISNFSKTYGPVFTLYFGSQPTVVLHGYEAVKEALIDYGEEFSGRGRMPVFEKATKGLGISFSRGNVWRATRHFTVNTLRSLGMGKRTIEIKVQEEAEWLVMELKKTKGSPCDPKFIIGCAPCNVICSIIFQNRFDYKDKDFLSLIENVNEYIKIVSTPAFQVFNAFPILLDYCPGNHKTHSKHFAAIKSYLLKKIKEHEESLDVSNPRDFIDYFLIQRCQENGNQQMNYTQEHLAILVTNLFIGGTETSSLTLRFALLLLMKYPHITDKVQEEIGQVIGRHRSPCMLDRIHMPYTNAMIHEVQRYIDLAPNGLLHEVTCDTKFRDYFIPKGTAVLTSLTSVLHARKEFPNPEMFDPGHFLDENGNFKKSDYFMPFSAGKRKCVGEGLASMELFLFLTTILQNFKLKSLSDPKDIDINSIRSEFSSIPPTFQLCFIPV
# Sequence of human Protein Tyrosine Phosphatase Non-receptor Type 2 (PTPN2), PTPN2 (gene 5771) (P17706 whole entry, looked up): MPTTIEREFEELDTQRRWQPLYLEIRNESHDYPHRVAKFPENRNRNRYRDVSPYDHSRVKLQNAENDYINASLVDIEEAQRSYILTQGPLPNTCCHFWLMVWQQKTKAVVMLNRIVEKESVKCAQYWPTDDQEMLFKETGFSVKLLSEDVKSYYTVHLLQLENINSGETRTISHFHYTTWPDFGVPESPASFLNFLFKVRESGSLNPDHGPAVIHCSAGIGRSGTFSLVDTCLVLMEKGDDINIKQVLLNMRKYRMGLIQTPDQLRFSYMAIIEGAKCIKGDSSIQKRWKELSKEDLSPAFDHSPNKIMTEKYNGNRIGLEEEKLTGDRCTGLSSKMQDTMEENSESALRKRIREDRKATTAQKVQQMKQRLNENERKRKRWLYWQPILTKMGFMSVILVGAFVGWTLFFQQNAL
# Sequence of sheep Cyclooxygenase-1 (Cox1), PTGS1 (gene 443551) (P05979 whole entry, looked up): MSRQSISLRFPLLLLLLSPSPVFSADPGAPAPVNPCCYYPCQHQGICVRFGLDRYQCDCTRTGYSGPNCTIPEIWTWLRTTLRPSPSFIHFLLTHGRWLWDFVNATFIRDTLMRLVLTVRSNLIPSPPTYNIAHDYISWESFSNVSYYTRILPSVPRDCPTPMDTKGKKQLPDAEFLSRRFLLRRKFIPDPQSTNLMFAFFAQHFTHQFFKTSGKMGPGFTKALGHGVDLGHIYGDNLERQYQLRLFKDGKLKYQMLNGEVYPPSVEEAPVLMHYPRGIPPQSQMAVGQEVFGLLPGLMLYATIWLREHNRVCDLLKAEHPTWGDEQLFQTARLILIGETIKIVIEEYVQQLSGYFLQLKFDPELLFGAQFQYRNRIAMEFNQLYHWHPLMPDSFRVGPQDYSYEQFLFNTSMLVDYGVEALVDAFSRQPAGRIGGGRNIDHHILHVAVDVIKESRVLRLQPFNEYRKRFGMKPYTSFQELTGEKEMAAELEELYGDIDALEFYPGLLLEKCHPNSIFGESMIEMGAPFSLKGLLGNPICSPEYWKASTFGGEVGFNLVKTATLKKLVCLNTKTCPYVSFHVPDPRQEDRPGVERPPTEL
# Sequence of human Matrix Metalloproteinase-1 (MMP1), MMP1 (gene 4312) (P03956 whole entry, looked up): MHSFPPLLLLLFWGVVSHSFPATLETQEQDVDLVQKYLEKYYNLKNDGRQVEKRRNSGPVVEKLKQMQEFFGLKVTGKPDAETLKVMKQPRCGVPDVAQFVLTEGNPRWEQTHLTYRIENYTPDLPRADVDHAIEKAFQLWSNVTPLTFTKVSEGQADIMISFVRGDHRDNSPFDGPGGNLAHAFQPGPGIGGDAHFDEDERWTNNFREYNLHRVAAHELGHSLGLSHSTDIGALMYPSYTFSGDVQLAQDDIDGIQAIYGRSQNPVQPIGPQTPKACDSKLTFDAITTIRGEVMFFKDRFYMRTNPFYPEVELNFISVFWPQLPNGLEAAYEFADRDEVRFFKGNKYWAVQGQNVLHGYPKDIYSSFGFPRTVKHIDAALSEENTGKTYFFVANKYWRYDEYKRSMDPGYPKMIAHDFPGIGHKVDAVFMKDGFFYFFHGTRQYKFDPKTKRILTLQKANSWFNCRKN
structure (smiles),measurement,setting,value
O=C(O)C(F)(F)C(F)(F)OC(F)(F)F,outcome,[1],inactive
same,outcome,[2],inactive
FC(F)(F)C(F)(F)C(F)(F)CC1CO1 (centres undefined),outcome,[1],inactive
same,outcome,[2],inactive
OCCCC(F)(F)C(F)(F)C(F)(F)F,outcome,[1],inactive
same,outcome,[2],inactive
C[N+](C)(C)CCCNS(=O)(=O)C(F)(F)C(F)(F)C(F)(F)C(F)(F)C(F)(F)C(F)(F)C(F)(F)C(F)(F)F,outcome,[1],inactive
same,outcome,[2],inactive
O=C(O)C=C(C(F)(F)F)C(F)(F)F,outcome,[1],inactive
same,outcome,[2],inactive
O=C(O)C(F)(OC(F)(F)C(F)(OC(F)(F)C(F)(F)C(F)(F)F)C(F)(F)F)C(F)(F)F (centres undefined),outcome,[1],inactive
same,outcome,[2],inactive
NC(=O)C(F)(F)C(F)(F)C(F)(F)C(F)(F)C(N)=O,outcome,[1],inactive
same,outcome,[2],inactive
C=CCOC(Cn1ccnc1)c1ccc(Cl)cc1Cl (centres undefined),AC50,[3],6.22 µM (active)
same,AC50,[4],166 nM (active)
same,AC50,[5],2.13 µM (active)
same,AC50,[6],3.58 µM (active)
same,AC50,[7],14 µM (active)
same,AC50,[8],12 µM (active)
same,AC50,[9],76.1 µM (active) and 72.5 µM (active)
same,outcome,[9],inactive
same,AC50,[10],83 µM (active) and 73.3 µM (active)
same,outcome,[10],inactive
same,AC50,[11],79.4 µM (active) and 77.2 µM (active)
same,outcome,[11],inactive
same,AC50,[12],80.8 µM (active) and 83.9 µM (active)
same,outcome,[12],inactive
C[C@]12CC[C@@H]3c4ccc(O)cc4CC[C@H]3[C@@H]1CC[C@@H]2O,outcome,[4],inactive
same,outcome,[13],inactive
same,outcome,[5],inactive
O=C(O)C(F)(F)C(F)(F)C(F)F,outcome,[1],inactive
same,outcome,[2],inactive
C=CC(=O)OCCC(F)(F)C(F)(F)C(F)(F)C(F)(F)F,outcome,[1],inactive
same,outcome,[2],inactive
C[Si](C)(C)C(F)(F)C(F)(F)C(F)(F)F,outcome,[1],inactive
same,outcome,[2],inactive
O=S(=O)(O)CCC(F)(F)C(F)(F)C(F)(F)C(F)(F)C(F)(F)C(F)(F)C(F)(F)C(F)(F)F,outcome,[1],inactive
same,outcome,[2],inactive
C#C[C@]1(O)CC[C@H]2[C@@H]3CCc4cc(O)ccc4[C@H]3CC[C@@]21C,AC50,[4],878 nM (active) and 2.68 µM (active) and 672 nM (active)
same,outcome,[14],inactive
O=[N+]([O-])c1ccccc1Cl,outcome,[15],inactive
same,outcome,[16],inactive
same,outcome,[17],inactive
same,outcome,[18],inactive
same,outcome,[8],inactive
same,outcome,[19],inactive
O=C(O)C(F)(F)C(F)(F)C(F)(F)OC(F)(F)F,outcome,[1],inactive
same,outcome,[2],inactive
CCOC(=O)NCCOc1ccc(Oc2ccccc2)cc1,outcome,[4],inactive
same,outcome,[20],inactive
same,outcome,[21],inactive
Cc1ccc(S(=O)(=O)OCC(F)(F)C(F)(F)C(F)(F)C(F)(F)C(F)(F)C(F)F)cc1,outcome,[1],inactive
same,outcome,[2],inactive
O=S(=O)(O)CCC(F)(F)C(F)(F)C(F)(F)C(F)(F)C(F)(F)C(F)(F)F,outcome,[1],inactive
same,outcome,[2],inactive
OCC(O)CC(F)(F)C(F)(F)C(F)(F)C(F)(F)F (centres undefined),outcome,[1],inactive
same,outcome,[2],inactive
O=C=NCCCCCCN=C=O,AC50,[13],0.884 µM (active)
